According to paper PMC12820563, “FoxP3 forms a head-to-head dimer in vivo and stabilizes its multimerization on adjacent microsatellites”:
In all, about 16,000 sequences were measured (“rpm ratio (pull-down/input)”: median about 0.94, highest 2% from about 1.7 on). The sample as a whole holds a higher share of the highest values than the screen did.

What follows are sequences tested against T1, MBP-FoxP1dN (Mus musculus, UniProt P58462 326-579) (assay: PD-seq (MBP pull-down with sequencing); 20 mM Tris-HCl pH 7.5, 100 mM NaCl, 1.5 mM MgCl2, 0.4 uM protein, 0.1 uM dsDNA library, 30 min, room temperature, amylose pull-down; high values mean tight binding). Conditions: protein: recombinant; tags: His6-MBP; chain copies: 2; dsDNA, one strand shown.
T1 sequence: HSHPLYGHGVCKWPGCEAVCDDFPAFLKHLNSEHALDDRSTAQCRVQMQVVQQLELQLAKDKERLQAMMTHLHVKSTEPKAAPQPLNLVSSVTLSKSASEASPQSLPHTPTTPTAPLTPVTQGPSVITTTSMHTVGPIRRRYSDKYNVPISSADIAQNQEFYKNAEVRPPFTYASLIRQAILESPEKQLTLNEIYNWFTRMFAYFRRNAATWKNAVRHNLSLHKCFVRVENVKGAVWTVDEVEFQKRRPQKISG
Method in brief: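 Binding is reads-per-million enrichment of pull-down over input, with replicates pooled. It comes from 30 min room-temperature incubation in Tris pH 7.5 buffer with NaCl and MgCl2 of 0.4 µM His6-MBP-tagged, N-terminally truncated mouse FoxP3 or FoxP1 fragment from E. coli with 0.1 µM Klenow-filled degenerate double-stranded DNA library, followed by amylose resin capture, three washes and Illumina sequencing of the released DNA.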
“GATGATTGTTCTCCCAGCTGATGAATTGGCTTTCTCGAGTAAACAAATTTTCCTAATCTTTCTGTTCAAGCGCCATCTAC” was tested, and the binding signal was 0.862 RPM ratio (pull-down/input).
“GATGATTGTTCTCCCAGCTGATGAATTACTTCGATCGAGTAAACAAATTTTCCTAATCTTTCTGTTCAAGCGCCATCTAC” was tested, and the binding signal was 1.01 RPM ratio (pull-down/input).
“GATGATTGTTCTCCCAGCTGATGAATTTGTTTCTTCGAGTAAACAAATTTTCCTAATCTTTCTGTTCAAGCGCCATCTAC” was tested, and the binding signal was 1.7 RPM ratio (pull-down/input).
In the case of “GATGATTGTTCTCCCAGCTGATGAATTTACCCCGTCGAGTAAACAAATTTTCCTAATCTTTCTGTTCAAGCGCCATCTAC”, the binding signal is reported as 1.07 RPM ratio (pull-down/input).
“GATGATTGTTCTCCCAGCTGATGAATTTTTTATGTCGAGTAAACAAATTTTCCTAATCTTTCTGTTCAAGCGCCATCTAC” was tested, and the binding signal was 1.04 RPM ratio (pull-down/input).
For “GATGATTGTTCTCCCAGCTGATGAATTTAGTGTTTCGAGTAAACAAATTTTCCTAATCTTTCTGTTCAAGCGCCATCTAC”, the binding signal was 1.15 RPM ratio (pull-down/input).
For “GATGATTGTTCTCCCAGCTGATGAATTTTTTGGTTCGAGTAAACAAATTTTCCTAATCTTTCTGTTCAAGCGCCATCTAC”, the binding signal was 1.01 RPM ratio (pull-down/input).
In the case of “GATGATTGTTCTCCCAGCTGATGAATTTACTTCTTCGAGTAAACAAATTTTCCTAATCTTTCTGTTCAAGCGCCATCTAC”, the binding signal is reported as 1.33 RPM ratio (pull-down/input).
For “GATGATTGTTCTCCCAGCTGATGAATTTCTGTGGTCGAGTAAACAAATTTTCCTAATCTTTCTGTTCAAGCGCCATCTAC”, the binding signal was 0.924 RPM ratio (pull-down/input).
With “GATGATTGTTCTCCCAGCTGATGAATTTGCTCCCTCGAGTAAACAAATTTTCCTAATCTTTCTGTTCAAGCGCCATCTAC” the binding signal was 0.995 RPM ratio (pull-down/input).
For “GATGATTGTTCTCCCAGCTGATGAATTGCATCATTCGAGTAAACAAATTTTCCTAATCTTTCTGTTCAAGCGCCATCTAC”, the binding signal was 1.84 RPM ratio (pull-down/input).
With “GATGATTGTTCTCCCAGCTGATGAATTCTTGTTGTCGAGTAAACAAATTTTCCTAATCTTTCTGTTCAAGCGCCATCTAC” the binding signal was 2.6 RPM ratio (pull-down/input).
With “GATGATTGTTCTCCCAGCTGATGAATTCTGAATATCGAGTAAACAAATTTTCCTAATCTTTCTGTTCAAGCGCCATCTAC” the binding signal was 0.974 RPM ratio (pull-down/input).
In the case of “GATGATTGTTCTCCCAGCTGATGAATTAGGCGCGTCGAGTAAACAAATTTTCCTAATCTTTCTGTTCAAGCGCCATCTAC”, the binding signal is reported as 1.03 RPM ratio (pull-down/input).
With “GATGATTGTTCTCCCAGCTGATGAATTTATGTGATCGAGTAAACAAATTTTCCTAATCTTTCTGTTCAAGCGCCATCTAC” the binding signal was 1.21 RPM ratio (pull-down/input).
“GATGATTGTTCTCCCAGCTGATGAATTTATGTAATCGAGTAAACAAATTTTCCTAATCTTTCTGTTCAAGCGCCATCTAC” was tested, and the binding signal was 1.95 RPM ratio (pull-down/input).
With “GATGATTGTTCTCCCAGCTGATGAATTATTTTACTCGAGTAAACAAATTTTCCTAATCTTTCTGTTCAAGCGCCATCTAC” the binding signal was 1.2 RPM ratio (pull-down/input).
With “GATGATTGTTCTCCCAGCTGATGAATTTCCTATGTCGAGTAAACAAATTTTCCTAATCTTTCTGTTCAAGCGCCATCTAC” the binding signal was 0.811 RPM ratio (pull-down/input).
“GATGATTGTTCTCCCAGCTGATGAATTTTACACATCGAGTAAACAAATTTTCCTAATCTTTCTGTTCAAGCGCCATCTAC” was tested, and the binding signal was 1.11 RPM ratio (pull-down/input).
“GATGATTGTTCTCCCAGCTGATGAATTATGAATTTCGAGTAAACAAATTTTCCTAATCTTTCTGTTCAAGCGCCATCTAC” was tested, and the binding signal was 1.03 RPM ratio (pull-down/input).
For “GATGATTGTTCTCCCAGCTGATGAATTTTTCGCGTCGAGTAAACAAATTTTCCTAATCTTTCTGTTCAAGCGCCATCTAC”, the binding signal was 1.01 RPM ratio (pull-down/input).
In the case of “GATGATTGTTCTCCCAGCTGATGAATTATTATTCTCGAGTAAACAAATTTTCCTAATCTTTCTGTTCAAGCGCCATCTAC”, the binding signal is reported as 1.45 RPM ratio (pull-down/input).
For “GATGATTGTTCTCCCAGCTGATGAATTGTTTTCGTCGAGTAAACAAATTTTCCTAATCTTTCTGTTCAAGCGCCATCTAC”, the binding signal was 2.02 RPM ratio (pull-down/input).
With “GATGATTGTTCTCCCAGCTGATGAATTTCTATACTCGAGTAAACAAATTTTCCTAATCTTTCTGTTCAAGCGCCATCTAC” the binding signal was 0.903 RPM ratio (pull-down/input).
In the case of “GATGATTGTTCTCCCAGCTGATGAATTATTTATTTCGAGTAAACAAATTTTCCTAATCTTTCTGTTCAAGCGCCATCTAC”, the binding signal is reported as 2.06 RPM ratio (pull-down/input).
In the case of “GATGATTGTTCTCCCAGCTGATGAATTGTGTTTATCGAGTAAACAAATTTTCCTAATCTTTCTGTTCAAGCGCCATCTAC”, the binding signal is reported as 2.92 RPM ratio (pull-down/input).
In the case of “GATGATTGTTCTCCCAGCTGATGAATTATCGGCTTCGAGTAAACAAATTTTCCTAATCTTTCTGTTCAAGCGCCATCTAC”, the binding signal is reported as 0.859 RPM ratio (pull-down/input).
For “GATGATTGTTCTCCCAGCTGATGAATTGATTCACTCGAGTAAACAAATTTTCCTAATCTTTCTGTTCAAGCGCCATCTAC”, the binding signal was 1.03 RPM ratio (pull-down/input).
“GATGATTGTTCTCCCAGCTGATGAATTGAAACGCTCGAGTAAACAAATTTTCCTAATCTTTCTGTTCAAGCGCCATCTAC” was tested, and the binding signal was 0.86 RPM ratio (pull-down/input).
“GATGATTGTTCTCCCAGCTGATGAATTTTCCACTTCGAGTAAACAAATTTTCCTAATCTTTCTGTTCAAGCGCCATCTAC” was tested, and the binding signal was 0.903 RPM ratio (pull-down/input).
With “GATGATTGTTCTCCCAGCTGATGAATTTATGATGTCGAGTAAACAAATTTTCCTAATCTTTCTGTTCAAGCGCCATCTAC” the binding signal was 1.51 RPM ratio (pull-down/input).
For “GATGATTGTTCTCCCAGCTGATGAATTTTTCTATTCGAGTAAACAAATTTTCCTAATCTTTCTGTTCAAGCGCCATCTAC”, the binding signal was 0.984 RPM ratio (pull-down/input).
For “GATGATTGTTCTCCCAGCTGATGAATTTGCAAAATCGAGTAAACAAATTTTCCTAATCTTTCTGTTCAAGCGCCATCTAC”, the binding signal was 1.13 RPM ratio (pull-down/input).
With “GATGATTGTTCTCCCAGCTGATGAATTGAATATATCGAGTAAACAAATTTTCCTAATCTTTCTGTTCAAGCGCCATCTAC” the binding signal was 1.04 RPM ratio (pull-down/input).
With “GATGATTGTTCTCCCAGCTGATGAATTATCCGATTCGAGTAAACAAATTTTCCTAATCTTTCTGTTCAAGCGCCATCTAC” the binding signal was 0.95 RPM ratio (pull-down/input).
